# Screens: PubChem BioAssay, National Center for Advancing Translational Sciences (NCATS)
# Mito fusion yeast: inhibitors of mitochondrial division or activators of mitochondrial fusion. S. cerevisiae fusion-defective mutant growth rescue, CellTiterGlo 48 h. Potency, µM (titrated, usually from 46.1 µM), without a hit: at the highest dose growth rescue (activation), usual class: activators. actives 0.23% (n = 320,000). AID 485298; note: % of control where 0% means no effect; nearly all actives have a fitted effect of over 45% in size
#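 S. cerevisiae fusion-defective temperature-sensitive mutants (e.g. fzo1-1, mgm1-5) grown 48 h at 37C in YPEG (ethanol/glycerol non-fermentable) medium with 23 nl compound per well; growth rescue read as CellTiterGlo luminescence.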
# Abeta yeast res: restores growth of yeast expressing A-beta42 peptide; Potency, µM (top dose mostly 46.1 µM), most hits filed as activators; yeast expressing A-beta42, growth rescue, OD600, 48 h; response scale: 0% DMSO, 100% iron-clioquinol control; actives 0.063% (n = 410,000); note: nearly all actives have a fitted effect of over 55% in size
#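 Yeast A-beta toxicity model in growth medium with pinned compounds, 48 h at 30 C; growth read as absorbance at 600 nm. Normalized to FeCl3/clioquinol equimolar mix (positive) and DMSO (negative).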
# TDP43 rescue: inhibitors of TDP-43 toxicity in yeast; TDP-43 expressing yeast growth rescue, BacTiter-Glo, 24 h; Potency, µM (series often up to 46.1 µM), without a hit: top-dose growth rescue (activation), most hits filed as activators; actives 1.8% (n = 410,000); AID 652104; note: % of control where 0% means no effect; nearly all actives have a fitted effect of over 50% in size
#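 Readout is BacTiter-Glo luminescence of cell growth, so inhibitors register as activators. TDP-43-expressing yeast at OD600=0.02 in galactose medium, after raffinose pregrowth to mid-log, were incubated with compound for 24 hr at 30 deg C.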
# aSyn yeast inh: inhibitors of alpha-synuclein toxicity in yeast | Yeast expressing alpha-synuclein, growth rescue, BacTiter-Glo, 24 h | Potency, µM (doses to about 46.1 µM), without a hit: at the top dose growth rescue (activation), most hits filed as activators | actives 0.14% (n = 370,000) | AID 652106; note: % of control where 0% means no effect; nearly all actives have a fitted effect of over 65% in size
#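 Readout is rescue of growth in alpha-synuclein-expressing yeast, so inhibitors of toxicity appear as activators. Growth after 24 hr at 30 deg C in galactose medium is quantified by luminescence.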
# FUS suppressor: suppressors of FUS proteinopathy in yeast; actives 0.24% (n = 390,000); Potency, µM (titrated, usually from 76.6 µM), hits mostly activators; S. cerevisiae FUS-expressing, growth rescue, OD600, 24 h;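 note: plate controls were DMSO vehicle for no effect and reference control for full effect; nearly all actives have a fitted effect of over 55% in size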
#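 Toxicity suppression screen in FUS-yeast. Cells induced with 2% galactose, starting OD 0.005, treated 24hr at 30C with compounds at multiple final concentrations; growth by OD600.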
# Numbers without * were called inactive; i = inactive; ? = inconclusive; nt = not tested or not shown. An excerpt weighted towards active compounds, which were near 2.2% of everything screened. Calls come from the whole dose curve; as a rule, active = well fitted curve in the direction sought with a large enough effect; inconclusive = small, poorly fitted or top-dose-only effect, or another doubt; inactive = no such curve, though single readings can be large; an effect the other way counts as inactive or inconclusive. Potency is the fitted concentration of half-maximal effect.
SMILES,Mito fusion yeast,Abeta yeast res,TDP43 rescue,aSyn yeast inh,FUS suppressor
CN(C(=O)CCc1ccccc1F)C1CCCN(Cc2ccccc2F)C1 (stereo not drawn),0%,i,20µM*,9%,i
CCn1ncc([N+](=O)[O-])c1C(=O)Nc1ccc(C(=O)N2CCCCC2)cc1,9%,i,-1%,2%,i
Cc1cccc(CS(=O)(=O)c2ncc(Cl)c(C(=O)NCc3ccccc3)n2)c1,-21%,i,7.9µM*,19%,i
Cc1cccc(NC(=O)Cc2ccc(-c3ccccc3)cc2)n1,1%,i,11µM*,-7%,i
COc1ccc(-c2cc(-c3nnc(SCC(=O)N4CCOCC4)n3N)[nH]n2)cc1,nt,nt,nt,nt,i
COc1ccc(Br)cc1Cn1nnc(C(=O)Nc2ccc3c(c2)OCCO3)c1N,10µM*,i,0%,1%,i
CC(C)OC(=O)CC(=O)c1sc2nc3c(cc2c1N)CN(C)CC3,-1%,i,8%,-2%,13µM*
O=S(=O)(Nc1ncccn1)c1ccc(NS(=O)(=O)c2cc(Cl)ccc2Cl)cc1,-1%,i,-1%,0%,i
Cc1cc(C)c(NC(=O)/C=C\C(=O)O)c(Cl)c1,4%,i,13µM*,2%,i
C=CC[C@@]1(c2ccccc2)Oc2ccccc2-c2nc3ccccc3nc21,nt,nt,nt,nt,i
N#CCSc1ncnc2ccccc12,2%,i,9%,-3%,i
COc1ccc(C(=O)n2nc(C)cc2Nc2ccccc2)cc1,7%,i,35µM*,-18%,i
CCOc1cc(CNc2ccc(O)cc2)ccc1OCc1ccc(Cl)cc1,nt,i,35µM*,nt,i
COc1ccccc1-c1cccc([C@@H]2C[C@H]3[C@H](CON3C)CN2C(=O)CCc2ccccc2)c1,nt,i,28µM*,15%,i
O=C(C1CCN(S(=O)(=O)c2ccccc2)CC1)N1CCN(c2ccccc2)CC1,-1%,i,0%,15%,i
COc1ccc(S(=O)(=O)Nc2cccc3c2O[C@H](CN(C)Cc2ccc(Oc4ccccc4)cc2)[C@@H](C)CN([C@H](C)CO)C3=O)cc1,nt,i,3%,0%,?
C=CCNC(=S)NNC(=O)c1ccc(C)c(Cl)c1,5%,i,nt,10%,i
COCCNC(=O)C1(C)CCCN(C(=O)c2ccc(C(F)(F)F)cc2)C1 (stereo not drawn),nt,i,19%,0%,i
N/C(=N\C(=S)Nc1ccc2c(c1)OCO2)c1ccccc1,nt,?,20µM*,-12%,i
CC(C)Cn1cc(C(=O)N2CCN(c3cccc(Cl)c3)CC2)c2c3ccccc3n(C)c2c1=O,nt,i,-10%,nt,35µM*
Cc1cc(C)c(C#N)c(SCc2ccccc2C)n1,7.1µM*,i,-8%,14%,i
CCCNC(=O)CSc1c2c(nc3ccc(Cl)cc13)CCCC2,nt,i,23%,nt,i
O=C1CCc2cc(S(=O)(=O)NCc3ccccc3Cl)ccc2N1,0%,i,5%,-4%,nt
CC(C)C[C@H]1COc2cccc(N3CCSCC3)c2S(=O)(=O)N1C,nt,nt,nt,nt,i
C=C(c1ccc2nc(NC(=O)OC)[nH]c2c1)c1cccs1,nt,i,20µM*,10%,nt
SMILES,Mito fusion yeast,Abeta yeast res,TDP43 rescue,aSyn yeast inh,FUS suppressor
CC(=O)Nc1ccc(S(=O)(=O)Nc2ccccc2C(=O)NCc2cccnc2)cc1,10µM*,i,-6%,1%,i
O=C(COc1ccccc1)NC(=S)N1CCc2ccccc21,13%,i,12%,-5%,i
Cc1ccccc1NC(=O)C1CCC(CNS(=O)(=O)c2ccc3c(c2)C(C)(C)C(=O)N3C)CC1 (stereo not drawn),nt,i,-2%,nt,i
O=C(Oc1c(Cl)cc(Cl)c2ccccc12)N1CCCC1,6%,i,13µM*,0%,i
COCc1cccc(-c2csc(C(C)(O)c3cccc(F)c3)n2)c1 (stereo not drawn),nt,i,35µM*,-6%,i
COc1ccc(-n2ncc3c2CC(C)(C)CC3NC(=O)c2oc(C)cc2C)cc1 (stereo not drawn),-16%,i,-3%,2%,i
